# According to PubChem BioAssay:
# Records with an inconclusive call do not appear. Calls of active or inactive are those of the source. Unless noted, no stated cut-off is given here; in the data, active means inhibition above about 80%; inactive means the rest.
# What was measured:
# [1] = viability loss in pontine glioma line – cell-based, SU-DIPG-XXV, MIPE5.0, CellTiter-Glo, qHTS, dose response (AID 1347065; cut-off not given, nearly all actives have AC50 up to about 26 µM;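 further: cells exposed to compound for 48 hours before ATP readout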); settings: CellTiter-Glo ATP luminescence
# [2] = chitosan synthesis blockers in C. neoformans – flow cytometry, Cibacron Brilliant Red staining (AID 1347148; call rule not given here;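 further: compound exposure lasted three days at 37 degrees C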); settings: Cryptococcus neoformans chitosan, stronger effect = lower value; at 10 µM unless noted
# [3] = compounds altering HSF1 focus formation in cells – imaging, Selleck Cancer Library (AID 1347162; in the data active means plate-normalised HSF1 focus index below about 0.46); settings: human cells, HSF1 nuclear foci imaging, at 10 µM; SSMD: measured here: HSF1 foci SSMD mean; cell count: measured here: cell number; plate-normalised HSF1 focus index: stronger effect = lower value
# [4] = rescue of PC12 cells from polyQ htt toxicity – LDH release (AID 1610); settings: PC12 mutant huntingtin toxicity, final LDH at 4 uM, stronger effect = lower value
# [5] = growth inhibition, single agents and combos, LFS_MB_1R, cell-based, cisplatin or BGB combos, synergistic combos for chromothripsis tumors (AID 1671452); settings: LFS_MB_1R medulloblastoma cells, stronger effect = higher value;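 further: cells exposed for 96 hours before readout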
# [6] = growth inhibition, single agents and combos, CRL2098, cell-based, BGB or cisplatin IC20 combos, synergistic combos for chromothripsis tumors (AID 1671454); settings: CRL2098 osteosarcoma cells, drug combinations, stronger effect = higher value;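 further: cells exposed for 96 h before readout; 0% = vehicle DMSO and 100% = killing by high DMSO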
# [7] = growth inhibition, single agents and combos, HD-MB03, cell-based, BGB or cisplatin IC20 combos, synergistic combos for chromothripsis tumors (AID 1671455; in the data active means inhibition above about 83%;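 further: 0% = vehicle DMSO and 100% = high DMSO as cytotoxic control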); settings: HD-MB03 medulloblastoma cells, stronger effect = higher value
# [8] = growth inhibition, single agents and combos, UWB1.289, cell-based, BGB or cisplatin combos, synergistic combos for chromothripsis tumors (AID 1671456); settings: UWB1.289 ovarian carcinoma cells, stronger effect = higher value;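 further: cells exposed to compound for four days; 0% = vehicle DMSO and 100% = killing by high DMSO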
# [9] = growth inhibition, single agents and combos, LFS_MB_2R, cell-based, cisplatin combos, synergistic combos for chromothripsis tumors (AID 1671457); settings: LFS_MB_2R medulloblastoma cells, stronger effect = higher value;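 further: cells exposed to compound for four days before readout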
# [10] = UWB1.289_BRCA1 ovarian cancer growth, cell-based, BGB or cisplatin combinations (AID 1671459); settings: UWB1.289 BRCA1 ovarian carcinoma, drug combinations, stronger effect = higher value
# [11] = drug combination toxicity in non-malignant astrocytes – cell-based, BGB or cisplatin IC20 combos, cytotoxicity control for chromothriptic childhood tumor combination screen (AID 1671460); settings: Human astrocytes, viability inhibition, drug combinations, at 0.5 µM, stronger effect = higher value;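 further: cells exposed to compounds for 96 hours before viability readout; 0% = vehicle and 100% = killing control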
# [12] = target: Huntingtin (Homo sapiens) (UniProt P42858); experiment: mutant huntingtin aggregation blockers – QA1, dose response (AID 1584); settings: in vitro mutant huntingtin aggregation assay; confirmation test; at 10 µM; stronger effect = lower value
# Chain of Huntingtin (Homo sapiens) (P42858 whole entry, looked up): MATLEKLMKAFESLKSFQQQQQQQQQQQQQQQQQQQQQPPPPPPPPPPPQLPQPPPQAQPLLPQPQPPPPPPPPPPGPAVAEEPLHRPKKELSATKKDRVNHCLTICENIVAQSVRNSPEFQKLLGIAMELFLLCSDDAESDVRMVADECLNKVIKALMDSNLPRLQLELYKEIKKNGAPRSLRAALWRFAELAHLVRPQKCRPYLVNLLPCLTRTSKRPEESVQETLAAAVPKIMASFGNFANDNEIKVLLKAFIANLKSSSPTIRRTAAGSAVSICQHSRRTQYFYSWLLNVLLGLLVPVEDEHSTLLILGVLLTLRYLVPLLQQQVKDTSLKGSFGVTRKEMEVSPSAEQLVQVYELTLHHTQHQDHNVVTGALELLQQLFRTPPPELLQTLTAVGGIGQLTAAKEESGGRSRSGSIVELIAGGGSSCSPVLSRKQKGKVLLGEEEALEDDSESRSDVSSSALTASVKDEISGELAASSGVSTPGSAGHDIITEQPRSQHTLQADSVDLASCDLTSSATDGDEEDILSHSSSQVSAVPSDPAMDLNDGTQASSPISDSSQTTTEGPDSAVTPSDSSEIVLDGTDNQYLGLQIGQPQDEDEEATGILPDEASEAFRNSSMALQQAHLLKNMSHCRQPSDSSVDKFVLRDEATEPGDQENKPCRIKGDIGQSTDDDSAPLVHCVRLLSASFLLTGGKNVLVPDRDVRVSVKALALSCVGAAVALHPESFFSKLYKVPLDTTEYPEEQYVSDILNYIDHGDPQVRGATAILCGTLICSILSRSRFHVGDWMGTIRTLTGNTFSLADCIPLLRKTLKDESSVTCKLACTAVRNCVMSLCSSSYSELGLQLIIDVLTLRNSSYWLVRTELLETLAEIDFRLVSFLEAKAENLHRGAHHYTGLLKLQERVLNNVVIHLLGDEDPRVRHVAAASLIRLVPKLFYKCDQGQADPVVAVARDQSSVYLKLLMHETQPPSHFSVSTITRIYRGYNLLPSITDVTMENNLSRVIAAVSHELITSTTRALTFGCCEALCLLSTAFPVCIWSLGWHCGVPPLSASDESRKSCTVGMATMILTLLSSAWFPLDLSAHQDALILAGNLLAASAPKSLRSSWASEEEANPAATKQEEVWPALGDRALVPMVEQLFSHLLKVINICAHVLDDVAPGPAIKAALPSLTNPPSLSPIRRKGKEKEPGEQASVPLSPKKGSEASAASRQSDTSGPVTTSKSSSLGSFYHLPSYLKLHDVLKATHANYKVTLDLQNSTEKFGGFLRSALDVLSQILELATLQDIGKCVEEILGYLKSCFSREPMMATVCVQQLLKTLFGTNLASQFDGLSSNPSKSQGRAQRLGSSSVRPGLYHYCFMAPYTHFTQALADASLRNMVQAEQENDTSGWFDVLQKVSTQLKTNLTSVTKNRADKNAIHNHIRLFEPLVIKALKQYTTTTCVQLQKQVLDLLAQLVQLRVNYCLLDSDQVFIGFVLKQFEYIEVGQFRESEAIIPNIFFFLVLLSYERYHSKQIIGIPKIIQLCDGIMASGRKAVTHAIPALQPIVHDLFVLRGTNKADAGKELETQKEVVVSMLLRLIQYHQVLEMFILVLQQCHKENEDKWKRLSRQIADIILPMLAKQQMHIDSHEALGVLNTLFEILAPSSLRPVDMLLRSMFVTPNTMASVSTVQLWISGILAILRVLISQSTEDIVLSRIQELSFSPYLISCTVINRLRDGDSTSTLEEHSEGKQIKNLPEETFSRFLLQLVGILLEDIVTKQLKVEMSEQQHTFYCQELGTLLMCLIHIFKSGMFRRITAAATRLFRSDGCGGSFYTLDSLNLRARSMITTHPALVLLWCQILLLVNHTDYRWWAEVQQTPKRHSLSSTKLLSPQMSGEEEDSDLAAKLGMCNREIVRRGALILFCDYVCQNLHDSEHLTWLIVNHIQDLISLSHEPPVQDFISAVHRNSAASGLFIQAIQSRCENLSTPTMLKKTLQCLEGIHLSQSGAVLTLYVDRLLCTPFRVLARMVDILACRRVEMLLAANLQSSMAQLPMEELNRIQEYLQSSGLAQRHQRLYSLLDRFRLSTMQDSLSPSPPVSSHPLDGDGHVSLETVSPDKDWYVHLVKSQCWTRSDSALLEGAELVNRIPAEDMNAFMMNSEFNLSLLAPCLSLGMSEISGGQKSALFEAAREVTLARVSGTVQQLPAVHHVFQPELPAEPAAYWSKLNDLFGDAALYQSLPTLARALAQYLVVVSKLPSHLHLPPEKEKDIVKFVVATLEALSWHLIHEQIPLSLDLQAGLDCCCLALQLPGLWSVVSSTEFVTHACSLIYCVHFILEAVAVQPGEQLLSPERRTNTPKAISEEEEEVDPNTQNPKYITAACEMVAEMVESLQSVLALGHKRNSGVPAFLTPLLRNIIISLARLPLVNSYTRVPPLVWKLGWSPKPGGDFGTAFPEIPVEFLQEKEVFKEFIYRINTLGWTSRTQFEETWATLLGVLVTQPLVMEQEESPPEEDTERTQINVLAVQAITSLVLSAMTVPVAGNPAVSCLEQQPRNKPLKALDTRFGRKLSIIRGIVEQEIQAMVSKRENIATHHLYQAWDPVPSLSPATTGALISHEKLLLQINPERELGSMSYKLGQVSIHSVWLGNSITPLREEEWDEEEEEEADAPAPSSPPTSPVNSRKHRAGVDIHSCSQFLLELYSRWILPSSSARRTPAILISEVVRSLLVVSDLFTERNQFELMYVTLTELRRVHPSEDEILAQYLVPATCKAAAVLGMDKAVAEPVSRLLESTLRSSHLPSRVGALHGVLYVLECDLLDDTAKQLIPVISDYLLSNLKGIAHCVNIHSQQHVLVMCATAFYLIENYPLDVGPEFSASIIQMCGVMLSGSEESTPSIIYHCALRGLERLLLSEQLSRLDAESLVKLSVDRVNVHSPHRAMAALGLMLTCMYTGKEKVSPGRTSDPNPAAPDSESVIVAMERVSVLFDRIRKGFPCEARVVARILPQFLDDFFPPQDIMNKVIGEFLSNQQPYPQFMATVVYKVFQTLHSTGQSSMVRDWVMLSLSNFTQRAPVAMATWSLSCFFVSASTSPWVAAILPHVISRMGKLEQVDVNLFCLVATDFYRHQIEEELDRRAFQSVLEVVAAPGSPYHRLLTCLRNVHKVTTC
# [13] = glutamate excitotoxicity neuroprotectants – cell-based, TUNEL DNA degradation staining, MNGlu (AID 1594; call rule not given here); settings: motor neurons, glutamate-induced death, at 1 µM, stronger effect = higher value
# [14] = selective SMN2 exon splicing luciferase activators – cell-based, SMN2/SMN1 luciferase reporters (AID 1598; call rule not given here); settings: SMN2 vs SMN1 luciferase splicing reporter cells, at 10 µM; SMN1 luciferase ratio: measured here: SMN1 luciferase reporter average; SMN2 luciferase ratio: measured here: SMN2 luciferase reporter average, stronger effect = higher value; SMN2/SMN1 luciferase ratio: stronger effect = higher value
# [15] = measured here: combination with BGB IC40, at 0.05 µM
# [16] = measured here: combination with cisplatin, at 0.5 µM
# [17] = measured here: combination with cisplatin, at 5 µM
# [18] = measured here: combination with BGB at IC20, at 0.5 µM
# [19] = measured here: combination with cisplatin at IC20, at 0.5 µM
# [20] = measured here: combo with BGB at IC20, at 0.5 µM
# [21] = measured here: combo with cisplatin at IC20, at 0.5 µM
# [22] = measured here: inhibition with BGB combination, at 0.05 µM
# [23] = measured here: inhibition with cisplatin combination, at 0.05 µM
# [24] = BGB combination, concentration series, at 5 µM
# [25] = cisplatin combination, concentration series, at 5 µM
# [26] = measured here: combo with BGB IC20
# [27] = measured here: combo with cisplatin IC20
compound,measurement,setting,value
NCCc1cnc[nH]1,outcome,[1],inactive
same,fold fluorescence,[2],5.22 [at 449.9 µM] (inactive)
COc1c(C)c2c(c(O)c1C/C=C(\C)CCC(=O)O)C(=O)OC2,fold fluorescence,[2],7.43 [at 156.1 µM] (inactive)
same,SSMD,[3],-0.56
same,cell count,[3],7660
same,plate-normalised HSF1 focus index,[3],0.964 (inactive)
COc1cc(CNC(=O)CCCC/C=C/C(C)C)ccc1O,fold fluorescence,[2],7.26 [at 163.7 µM] (inactive)
O=c1cc(-c2ccc(O)cc2)oc2cc(O)cc(O)c12,normalised LDH release,[4],0.887
CC/C(=C(\c1ccccc1)c1ccc(OCCN(C)C)cc1)c1ccccc1,AC50,[1],19.1 µM (active)
same,fold fluorescence,[2],8.26 [at 134.6 µM] (inactive)
same,SSMD,[3],-8.19
same,cell count,[3],3320
same,plate-normalised HSF1 focus index,[3],0.591 (inactive)
CN1C2CCC1CC(OC(=O)C(CO)c1ccccc1)C2 (stereo unspecified),outcome,[1],inactive
O=c1c(O)c(-c2ccc(O)c(O)c2)oc2cc(O)ccc12,inhibition,[5]; at 0.5 µM,-4.27% (inactive)
same,inhibition,[5]; [15],-15.9%
same,inhibition,[5]; [16],-18.5%
same,inhibition,[5]; [17],-12.6%
same,inhibition,[6]; at 0.5 µM,3.92% (inactive)
same,inhibition,[6]; [18],-8.68%
same,inhibition,[6]; [19],27.9%
same,inhibition,[7]; at 0.5 µM,-0.08% (inactive)
same,inhibition,[7]; [20],1.14%
same,inhibition,[7]; [21],-0.856%
same,inhibition,[8]; at 0.5 µM,3.05% (inactive)
same,inhibition,[8]; [22],1.82%
same,inhibition,[8]; [23],-4.79%
same,inhibition,[9]; at 0.5 µM,1.64% (inactive)
same,inhibition,[9]; [16],-4.17%
same,inhibition,[9]; [17],-0.986%
same,inhibition,[10]; [24],14.5%
same,inhibition,[10]; at 0.5 µM,1.05% (inactive)
same,inhibition,[10]; [25],19.6%
same,inhibition,[11],10.6% (inactive)
same,inhibition,[11]; [26],1.09%
same,inhibition,[11]; [27],26.6%
CC[C@H]1OC(=O)[C@H](C)[C@@H](O[C@H]2C[C@@](C)(OC)[C@@H](O)[C@H](C)O2)[C@H](C)[C@@H](O[C@@H]2O[C@H](C)C[C@H](N(C)C)[C@H]2O)[C@](C)(O)C[C@@H](C)C(=O)[C@H](C)[C@@H](O)[C@]1(C)O,outcome,[1],inactive
c1coc(CNc2ncnc3nc[nH]c23)c1,outcome,[1],inactive
O=C1C[C@@H](c2ccc(O)cc2)Oc2cc(O)cc(O)c21,outcome,[1],inactive
O=C(/C=C/C=C/c1ccc2c(c1)OCO2)N1CCCCC1,outcome,[1],inactive
O=C(CCc1ccc(O)cc1)c1c(O)cc(O)cc1O,outcome,[1],inactive
same,SSMD,[3],2.09
same,cell count,[3],7280
same,plate-normalised HSF1 focus index,[3],1.13 (inactive)
Cc1cc(O)c2c(c1)C(=O)c1cccc(O)c1C2=O,outcome,[1],inactive
same,SSMD,[3],1.91
same,cell count,[3],7380
same,plate-normalised HSF1 focus index,[3],1.07 (inactive)
O=C(/C=C/c1ccc(O)c(O)c1)OCCc1ccccc1,fold fluorescence,[2],6.87 [at 175.9 µM] (inactive)
O=C(CCc1ccc(O)cc1)c1c(O)cc(O)cc1O[C@@H]1O[C@H](CO)[C@@H](O)[C@H](O)[C@H]1O,outcome,[1],inactive
c1ccc2c(Cc3c[nH]c4ccccc34)c[nH]c2c1,outcome,[1],inactive
same,fold fluorescence,[2],4.77 (inactive)
COc1ccc2cc1Oc1ccc(cc1)C[C@H]1c3cc(c(OC)cc3CCN1C)Oc1c(OC)c(OC)cc3c1[C@H](C2)N(C)CC3,fold fluorescence,[2],5.71 [at 80.3 µM] (inactive)
COc1ccc(-c2coc3cc(O)cc(O)c3c2=O)cc1,normalised LDH release,[4],1.03
same,outcome,[1],inactive
CCC(c1ccc(O)cc1)C(CC)c1ccc(O)cc1 (stereo unspecified),outcome,[1],inactive
O=c1c(O)c(-c2ccc(O)cc2O)oc2cc(O)cc(O)c12,aggregation ratio,[12],0.704
CCn1nc(C(=O)O)c(=O)c2cc3c(cc21)OCO3,inhibition,[5]; at 0.5 µM,-36.2% (inactive)
same,inhibition,[5]; [15],-30.8%
same,inhibition,[5]; [16],-40.5%
same,inhibition,[5]; [17],15.7%
same,inhibition,[6]; at 0.5 µM,-51.5% (inactive)
same,inhibition,[6]; [18],-50.7%
same,inhibition,[6]; [19],-58%
same,inhibition,[7]; at 0.5 µM,-4.61% (inactive)
same,inhibition,[7]; [20],-9.5%
same,inhibition,[7]; [21],-2.73%
same,inhibition,[8]; at 0.5 µM,-2.26% (inactive)
same,inhibition,[8]; [22],-31.4%
same,inhibition,[8]; [23],-13.5%
same,inhibition,[9]; at 0.5 µM,-9.44% (inactive)
same,inhibition,[9]; [16],-16.5%
same,inhibition,[9]; [17],-17.7%
same,inhibition,[10]; [24],14%
same,inhibition,[10]; at 0.5 µM,-2.39% (inactive)
same,inhibition,[10]; [25],6.77%
same,inhibition,[11],10.8% (inactive)
same,inhibition,[11]; [26],8.46%
same,inhibition,[11]; [27],10.9%
O=c1cc(-c2ccccc2)oc2cc(O)cc(O)c12,AC50,[1],20.9 µM (active)
CN1CCc2cccc3c2C1Cc1ccc(O)c(O)c1-3 (stereo unspecified),normalised LDH release,[4],0.891
C=C1c2c(Cl)ccc(O)c2C(O)=C2C(=O)[C@]3(O)C(O)=C(C(N)=O)C(=O)[C@@H](N(C)C)[C@@H]3[C@@H](O)[C@H]12,aggregation ratio,[12],0.703
CN1CCc2c(c3ccccc3n2Cc2ccccc2)C1,protection,[13],49% (active)
same,normalised LDH release,[4],0.901
NC(N)=NCCCCN=C(N)N,protection,[13],45% (active)
COc1c2ccoc2cc2oc(=O)ccc12,inhibition,[5]; at 0.5 µM,-1.71% (inactive)
same,inhibition,[5]; [15],-39.8%
same,inhibition,[5]; [16],-31.5%
same,inhibition,[5]; [17],0.408%
same,inhibition,[6]; at 0.5 µM,-46.9% (inactive)
same,inhibition,[6]; [18],-48%
same,inhibition,[6]; [19],-47.5%
same,inhibition,[7]; at 0.5 µM,-4.51% (inactive)
same,inhibition,[7]; [20],-4.11%
same,inhibition,[7]; [21],-2.34%
same,inhibition,[8]; at 0.5 µM,-2.25% (inactive)
same,inhibition,[8]; [22],-12.4%
same,inhibition,[8]; [23],-7.34%
same,inhibition,[9]; at 0.5 µM,-16.1% (inactive)
same,inhibition,[9]; [16],-10.7%
same,inhibition,[9]; [17],0.771%
same,inhibition,[10]; [24],5.68%
same,inhibition,[10]; at 0.5 µM,-4.34% (inactive)
same,inhibition,[10]; [25],13.5%
same,inhibition,[11],1.97% (inactive)
same,inhibition,[11]; [26],-6.42%
same,inhibition,[11]; [27],7.69%
CC(C(=O)O)c1ccc(N2Cc3ccccc3C2=O)cc1 (stereo unspecified),SMN1 luciferase ratio,[14],0.71
same,SMN2/SMN1 luciferase ratio,[14],2.02 (active)
same,SMN2 luciferase ratio,[14],1.4
Cc1cc(/C=C/c2ccc3cc(N(C)C)ccc3[n+]2C)c(C)n1-c1ccccc1,aggregation ratio,[12],0.715
